The text below walks through data of PubChem BioAssay (EPA / NIEHS).

The structures appear in SMILES notation. Where “and” joins values, the source holds several entries; their conditions need not be identical. Equal entries are not always repeated. Where a structure was tested more than once in an assay, its records may differ in their call. Calls of active or inactive are those of the source. How the source made its calls: active means hit-call score of the fitted dose curve at least 0.9, where 1 is the maximum; inactive means score below 0.9.

Assay [1] in a line: ATG_CRE_CIS: Attagene CIS-FACTORIAL HepG2 Assay for human cAMP Responsive Element (CRE) binding protein 3 (AID 2282926). Conditions: HepG2 CRE cis-reporter, Attagene multiplexed mRNA; actives raise or lower the signal. Put shortly: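 HepG2 cells transiently transfected with a multiplexed reporter library (CRE-driven unit among them) were dosed for 24 h. Reporter mRNA was quantified by RT-PCR, fluorescent labelling, HpaI digestion and capillary electrophoresis, with bidirectional fitting against DMSO baseline.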

Assay [2] has as its target CCAAT/enhancer-binding protein beta (Homo sapiens) (UniProt P17676). In words: ATG_C_EBP_CIS: Attagene CIS-FACTORIAL HepG2 Assay for human CCAAT/Enhancer Binding Protein (C/EBP) beta (AID 2282927). To be noted: HepG2 Attagene cis-factorial transcription factor reporter; actives raise or lower the signal. Put shortly: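 Transiently transfected HepG2 (MRTU library, endogenous TF-driven promoters); 24 h dosing; total RNA → oligo(dT) RT → PCR → 6-FAM primer extension → HpaI digest → CE; fit bidirectionally vs DMSO.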

Assay [3] is described as follows: ATG_CMV_CIS: Attagene CIS-FACTORIAL HepG2 Assay for human CMV (Internal Marker) (AID 2282928).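 Further: endpoint acts as a background internal control marker rather than a target.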 Conditions: HepG2 CMV promoter reporter, transcription factor profiling; actives raise or lower the signal. In outline: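 After transient transfection of HepG2 with reporter transcription units driven by cis-regulatory promoters, cells receive test chemical for 24 h. Labeled reporter amplicons, digested with HpaI, are sized and quantified by capillary electrophoresis against DMSO.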

Assay [4] in a line: ATG_DR4_LXR_CIS: Attagene CIS-FACTORIAL HepG2 Assay for human Liver X Receptor (LXR), DR4 submotif (AID 2282929). Conditions: HepG2 Attagene DR4 cis-reporter, mRNA transcription; actives raise or lower the signal. Put shortly: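 HepG2 cells were transiently transfected with multiple cis-regulated reporter units and dosed for 24 hours. The DR4 reporter mRNA was quantified by RT-PCR, 6-FAM labelling and capillary electrophoresis. Bidirectional fits used DMSO as baseline.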

Assay [5] addresses Aryl hydrocarbon receptor (Homo sapiens) (UniProt P35869). Description: ATG_Ahr_CIS: Attagene CIS-FACTORIAL HepG2 Assay for human Aryl Hydrocarbon Receptor (Ahr) (AID 2282930). To be noted: HepG2 AhR cis-factorial reporter transcription; actives raise or lower the signal. Put shortly: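 Read-out: reporter mRNA quantified by RT-PCR with fluorescent primer extension and capillary electrophoresis. Human HepG2 liver cells carried transfected cis-promoter reporter units and were exposed to chemical for 24 h; gain or loss fitted relative to DMSO.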

Assay [6] is described as follows: ATG_AP_1_CIS: Attagene CIS-FACTORIAL HepG2 Assay for human Activator Protein 1 (AP-1) (AID 2282931). Conditions: HepG2 Attagene cis-factorial AP-1 reporter mRNA; actives raise or lower the signal. In outline: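 HepG2 cells transiently transfected with cis-element-driven reporter transcription units, dosed for 24 hours. Reporter mRNA measured by RT-PCR, 6-FAM labelling, HpaI digestion and capillary electrophoresis. Bidirectional fitting against DMSO baseline.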

Assay [7] is described as follows: ATG_AP_2_CIS: Attagene CIS-FACTORIAL HepG2 Assay for human Activator Protein 2 (AP-2) (AID 2282932). Conditions: HepG2 AP-2 cis-reporter, Attagene transcription factor profiling; actives raise or lower the signal. In outline:
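HepG2 cells transiently transfected with cis-element reporter units and exposed for 24 h. Reporter mRNA measured by RT-PCR, FAM labelling, HpaI digestion and capillary electrophoresis. Changes in either direction fitted relative to DMSO.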

Assay [8] in a line: ATG_BRE_CIS: Attagene CIS-FACTORIAL HepG2 Assay for human Bone Morphogenetic Protein (BMP) Response Element (BRE) (AID 2282933). Conditions: HepG2 BMP response element reporter, Attagene transcription factor profiling; actives raise or lower the signal. Put shortly: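 Read-out: reporter mRNA induction quantified by RT-PCR and capillary electrophoresis after 24 h chemical exposure of transfected HepG2 cells. Endogenous factor activity on the BMP response element; gain or loss fitted against DMSO baseline.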

The target in assay [9] is Transcription factor E2F1 (Homo sapiens) (UniProt Q01094). In words: ATG_E2F_CIS: Attagene CIS-FACTORIAL HepG2 Assay for human E2F Transcription Factor 1 (AID 2282935). To be noted: HepG2 Attagene cis-reporter, E2F reporter RNA transcripts; actives raise or lower the signal. In outline:
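Endogenous E2F1 activity read through cis-promoter reporter units transfected into HepG2. After 24 h compound treatment, reporter mRNA measured by RT-PCR, HpaI digestion and capillary electrophoresis. Bidirectional fit versus DMSO.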

Assay [10] concerns the target Retinoic acid receptor alpha (Homo sapiens) (UniProt P10276). Description: ATG_DR5_RAR_CIS: Attagene CIS-FACTORIAL HepG2 Assay for human Retinoic Acid Receptor Alpha (RARE), DR5 submotif (AID 2282934).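 On AC50: reporter responds to endogenous RAR alpha beta and gamma in HepG2 not RARA alone.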 To be noted: HepG2 Attagene cis-factorial RARE DR5 reporter, mRNA; actives raise or lower the signal. Put shortly: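 Read-out: DR5-driven reporter transcript measured by RT-PCR, 6-FAM primer extension, HpaI digest and capillary electrophoresis. Human HepG2 liver cells carry transiently transfected cis-element reporter constructs; dosing lasts 24 h. Gain or loss of signal fitted against DMSO baseline.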

Chain of Transcription factor E2F1 (Homo sapiens) (Q01094 whole entry, looked up): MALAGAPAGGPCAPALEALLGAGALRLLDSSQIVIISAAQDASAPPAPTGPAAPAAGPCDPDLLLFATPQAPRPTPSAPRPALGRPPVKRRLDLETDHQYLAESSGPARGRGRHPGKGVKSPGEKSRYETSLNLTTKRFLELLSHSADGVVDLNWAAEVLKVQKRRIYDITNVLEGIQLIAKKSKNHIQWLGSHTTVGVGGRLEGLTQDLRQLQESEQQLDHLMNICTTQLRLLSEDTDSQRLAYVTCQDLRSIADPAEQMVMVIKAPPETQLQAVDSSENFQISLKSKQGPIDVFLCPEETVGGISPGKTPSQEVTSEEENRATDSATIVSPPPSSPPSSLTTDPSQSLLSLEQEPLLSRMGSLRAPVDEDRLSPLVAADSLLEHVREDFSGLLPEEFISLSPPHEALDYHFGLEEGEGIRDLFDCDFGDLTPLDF
Chain of Retinoic acid receptor alpha (Homo sapiens) (P10276 whole entry, looked up): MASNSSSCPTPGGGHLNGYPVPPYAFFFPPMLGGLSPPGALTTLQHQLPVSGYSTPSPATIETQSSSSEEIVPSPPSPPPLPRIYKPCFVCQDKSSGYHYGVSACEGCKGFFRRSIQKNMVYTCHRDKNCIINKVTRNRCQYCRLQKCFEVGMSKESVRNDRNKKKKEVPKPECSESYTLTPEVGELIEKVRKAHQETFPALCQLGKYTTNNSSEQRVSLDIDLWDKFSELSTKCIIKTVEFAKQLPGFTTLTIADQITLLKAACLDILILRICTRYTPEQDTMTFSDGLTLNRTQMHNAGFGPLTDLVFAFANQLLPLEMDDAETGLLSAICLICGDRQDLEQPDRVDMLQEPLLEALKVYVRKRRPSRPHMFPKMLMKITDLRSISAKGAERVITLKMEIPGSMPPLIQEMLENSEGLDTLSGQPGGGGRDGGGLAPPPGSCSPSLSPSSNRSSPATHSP
Chain of CCAAT/enhancer-binding protein beta (Homo sapiens) (P17676 whole entry, looked up): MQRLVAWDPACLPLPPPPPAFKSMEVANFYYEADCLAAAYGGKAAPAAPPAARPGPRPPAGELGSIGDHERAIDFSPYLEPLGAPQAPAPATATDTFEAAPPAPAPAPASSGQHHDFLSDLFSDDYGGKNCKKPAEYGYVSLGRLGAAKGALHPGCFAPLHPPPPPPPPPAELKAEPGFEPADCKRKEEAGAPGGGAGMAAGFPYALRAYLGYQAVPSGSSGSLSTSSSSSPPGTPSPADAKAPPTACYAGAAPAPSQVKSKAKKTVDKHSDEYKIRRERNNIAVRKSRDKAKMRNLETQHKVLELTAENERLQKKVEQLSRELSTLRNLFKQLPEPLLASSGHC
Chain of Aryl hydrocarbon receptor (Homo sapiens) (P35869 whole entry, looked up): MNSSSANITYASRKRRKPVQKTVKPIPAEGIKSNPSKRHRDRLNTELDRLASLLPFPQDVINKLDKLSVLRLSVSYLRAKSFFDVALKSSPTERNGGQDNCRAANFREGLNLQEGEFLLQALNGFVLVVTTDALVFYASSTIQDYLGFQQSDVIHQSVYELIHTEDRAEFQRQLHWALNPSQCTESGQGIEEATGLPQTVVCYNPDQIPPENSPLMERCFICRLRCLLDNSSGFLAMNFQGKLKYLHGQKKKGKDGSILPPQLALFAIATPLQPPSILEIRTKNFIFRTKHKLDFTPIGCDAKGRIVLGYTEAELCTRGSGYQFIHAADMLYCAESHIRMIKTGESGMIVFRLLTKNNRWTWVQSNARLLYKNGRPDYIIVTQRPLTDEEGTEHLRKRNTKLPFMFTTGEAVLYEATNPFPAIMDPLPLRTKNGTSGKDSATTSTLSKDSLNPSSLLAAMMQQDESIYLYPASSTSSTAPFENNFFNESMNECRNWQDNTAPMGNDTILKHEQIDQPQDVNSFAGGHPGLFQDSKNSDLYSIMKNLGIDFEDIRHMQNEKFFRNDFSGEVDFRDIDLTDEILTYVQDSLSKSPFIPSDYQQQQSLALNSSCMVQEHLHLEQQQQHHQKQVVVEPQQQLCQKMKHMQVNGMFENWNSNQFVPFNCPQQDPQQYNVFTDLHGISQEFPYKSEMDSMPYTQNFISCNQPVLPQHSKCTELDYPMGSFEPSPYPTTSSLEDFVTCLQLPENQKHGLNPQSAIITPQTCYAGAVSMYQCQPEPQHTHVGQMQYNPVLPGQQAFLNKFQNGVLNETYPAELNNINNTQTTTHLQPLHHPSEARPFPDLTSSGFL

In the case of `O=C(CCl)CCl`, the AC50 in [1] is 24.7 µM (active); in [3], 54 µM (active); in assay [4], 23.3 µM (active); in assay [7], 33.4 µM (active). For the same molecule, the result in assay [2], in [5], in assay [6], in assay [8] and in [9] was inactive.

As for `CCN1CCC2(CC1)COc1cc3c(cc12)N(C(=O)c1ccc(-c2ccc(-c4nnc(C)o4)cc2C)cc1)CC3`, the molecule was called inactive in [1], in assay [2], in assay [4], in assay [5], in [6] and in assay [7]. Besides, the call in assay [8], in assay [10] and in assay [9] was inactive. Besides, the AC50 in assay [3] is 5.81 µM (active).

On to `N#CCc1ccc(Cl)cc1`, for which the call in assay [1], in assay [2], in assay [3], in assay [4], in assay [5] and in [6] was inactive. For the same molecule, the call in assay [7], in assay [8], in assay [10] and in assay [9] was inactive.

Consider `O=c1[nH]c(=O)[nH]c(=O)[nH]1`, for which the call in assay [1], in [2], in assay [3], in assay [4], in assay [5] and in assay [6] was inactive. Moreover, the outcome in assay [7], in assay [8], in [10] and in assay [9] was inactive.

For the molecule `C=C(C)C(=O)[O][Sn]([CH2]CCC)([CH2]CCC)[CH2]CCC`, the molecule was called inactive in assay [1], in assay [2], in [4], in assay [5], in [8] and in assay [9]. Further, the AC50 in [3] was 0.288 µM (active); in [6] it was 0.451 µM (active); in [7], 0.412 µM (active); in [10] it was 0.00707 µM (active).

With `C=CC(=O)N(C)C`, the molecule was called inactive in [1], in assay [2], in [3], in assay [4], in assay [5] and in [6]. Further, the result in assay [7], in assay [8] and in [9] was inactive.

With `CC(C)OC(=O)Nc1ccccc1`, the outcome in assay [1], in assay [2], in assay [3], in assay [4], in [5] and in assay [6] was inactive. Besides, the outcome in assay [7], in [8], in assay [10] and in assay [9] was inactive.

Consider `Cc1cc(=O)[nH]o1`, for which the outcome in assay [1], in assay [2], in assay [3], in assay [4], in [5] and in assay [6] was inactive. The call in [7], in assay [8] and in [9] was inactive.

Take `O=C1C2(Cl)C3(Cl)C4(Cl)C(Cl)(Cl)C5(Cl)C3(Cl)C1(Cl)C5(Cl)C24Cl` (stereo unspecified): the AC50 was 14.3 µM (active) in [1]; 17.7 µM (active) in assay [2]; 2.8 µM (active) in assay [3]; 2.8 µM (active) and 4.23 µM (active) in assay [4]; 18.4 µM (active) in assay [7]; 20.9 µM (active) in assay [10]. For the same molecule, in [9], the AC50 was 11.1 µM (active). For the same molecule, the result in assay [1], in [2], in assay [3], in [4], in [5] and in assay [7] was inactive. The result in assay [8], in assay [10] and in [9] was inactive.

As for `C=CC(=O)OCCCCCC(C)C`, the molecule was called inactive in assay [1], in assay [2], in assay [3], in [4], in assay [5] and in assay [6]. The call in assay [7], in assay [8], in assay [10] and in [9] was inactive.

Consider `O=CC=O`, for which the molecule was classed as inactive in assay [1], in assay [2], in assay [3], in assay [4], in assay [5] and in assay [6]. In addition, the call in [7], in assay [8], in [10] and in [9] was inactive.

Regarding `COC[C@H](C)N(C(=O)CCl)c1c(C)csc1C`, the result in assay [1], in assay [2], in [3], in [4], in assay [5] and in [6] was inactive. Besides, the result in [7], in assay [8] and in assay [9] was inactive.

On to `C[C@H]1CCCC(=O)CCC/C=C/c2cc(O)cc(O)c2C(=O)O1`, for which the result in [1], in assay [2], in assay [4], in assay [6], in assay [7] and in assay [9] was inactive. In addition, the AC50 was 31.1 µM (active) in assay [3], 22.5 µM (active) in assay [5] and 64.5 µM (active) in assay [8].

Consider `ClC1=C(Cl)[C@]2(Cl)[C@H]3[C@H]([C@H]4C=C[C@H]3C4)[C@@]1(Cl)C2(Cl)Cl`, for which the outcome in [1], in [2], in assay [3], in [5], in [6] and in assay [7] was inactive. The molecule was classed as inactive in assay [8] and in [9]. Further, in assay [4], the AC50 was 10.2 µM (active).

Consider `CCC(C)c1cccc(C(C)CC)c1O` (stereo unspecified), for which the molecule was classed as inactive in assay [1], in [2], in assay [3], in assay [4], in [5] and in assay [6]. The result in assay [7], in assay [8], in assay [10] and in assay [9] was inactive.

For the molecule `O=S(=O)(c1ccc(Cl)cc1)c1ccc(Cl)cc1`, the molecule was classed as inactive in assay [1], in assay [2], in assay [4], in [5], in assay [8] and in assay [9]. In assay [6], the half-maximal activity concentration (AC50) is 35.8 µM (active).

With `OCc1ccco1`, the result in assay [1], in assay [2], in assay [3], in assay [4], in assay [5] and in assay [8] was inactive. For the same molecule, in assay [9], the molecule was called inactive.

For the molecule `CC(=[OH+])/C=C(/C)[O-].CC(=[OH+])/C=C(/C)[O-].CC(=[OH+])/C=C(/C)[O-].[Fe]`, the result in assay [1], in [2], in assay [4], in [5], in assay [7] and in assay [8] was inactive. Moreover, the molecule was called inactive in assay [9].

For the molecule `Nc1ccc(Cl)cc1C(=O)c1ccccc1`, the outcome in assay [1], in [2], in assay [3], in assay [5], in assay [6] and in assay [8] was inactive. In addition, the molecule was classed as inactive in [9]. Also, the AC50 in [4] is 49.5 µM (active).

Regarding `O=C/C=C/c1ccccc1`, the result in assay [1], in assay [2], in assay [3], in assay [4], in assay [5] and in assay [6] was inactive. For the same molecule, the molecule was classed as inactive in assay [8], in assay [10] and in assay [9].

Consider `CC1(C)Cc2cccc(O)c2O1`, for which the call in assay [1], in assay [2], in [4], in [5], in assay [7] and in assay [8] was inactive. Besides, the call in assay [10] and in [9] was inactive.

Regarding `CCC(=O)C(CC(C)N(C)C)(c1ccccc1)c1ccccc1` (stereo unspecified), the molecule was classed as inactive in assay [1], in [2], in [5], in [6], in assay [8] and in assay [10]. Further, in [9], the result was inactive. In addition, in assay [4], the AC50 is 92.4 µM (active).

For the molecule `CCCCC(CC)CO[N+](=O)[O-]` (stereo unspecified), the call in [1], in assay [2], in assay [4], in [5], in assay [6] and in assay [7] was inactive. For the same molecule, the molecule was classed as inactive in assay [8] and in assay [9]. Further, the AC50 in [10] is 99.5 µM (active).

As for `Clc1ccc(COC(Cn2ccnc2)c2ccc(Cl)cc2Cl)cc1` (stereo unspecified), the outcome in [1], in assay [2], in [3], in [5], in assay [8] and in assay [10] was inactive. Also, the call in [9] was inactive. The AC50 in assay [4] is 4.8 µM (active).

One may read the AC50 as the concentration at which the activity in the assay is half-maximal.
